UCHL1 block: inhibitors of human UCHL1 deubiquitinase; purified UCHL1, Ub-rhodamine cleavage fluorescence; inhibition, % at 20 µM; 0.2% of 47,000 active; AID 1645859, 2021
OTUD3 inh: inhibitors of human OTUD3 deubiquitinase | inhibition, % at 25 µM | 0.7% of 47,000 active | AID 1645858, 2021 | purified OTUD3, Ub-rhodamine fluorescence, 2 h | OTU domain-containing protein 3 (Homo sapiens), Q5T2D3
Target sequence (Q5T2D3 whole entry, looked up, the tested form may be a part): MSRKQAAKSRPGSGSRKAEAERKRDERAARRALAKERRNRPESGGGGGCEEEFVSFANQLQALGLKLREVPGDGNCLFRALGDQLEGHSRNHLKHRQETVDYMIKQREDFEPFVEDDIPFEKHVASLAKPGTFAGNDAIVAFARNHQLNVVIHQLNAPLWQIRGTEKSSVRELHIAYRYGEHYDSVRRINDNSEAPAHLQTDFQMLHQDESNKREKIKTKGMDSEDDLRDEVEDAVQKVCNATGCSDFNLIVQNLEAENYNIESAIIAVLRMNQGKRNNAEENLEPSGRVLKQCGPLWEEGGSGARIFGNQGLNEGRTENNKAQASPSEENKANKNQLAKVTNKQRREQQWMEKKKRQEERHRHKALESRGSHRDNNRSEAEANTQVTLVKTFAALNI
USP7 inh: inhibitors of human USP7 deubiquitinase; Ubiquitin carboxyl-terminal hydrolase 7 (Homo sapiens), Q93009; purified USP7, Ub-rhodamine cleavage fluorescence; inhibition, % at 20 µM; 0.3% of 47,000 active; AID 1645854, 2021
A number is an active result; – = inactive; · = no result shown. Only some compounds are listed: those with a hit (about 1.1% of all), similar ones and a draw of the others. Rule as the data show it: active = inhibition above about 30%; inactive = the rest.

SMILES	UCHL1 block	OTUD3 inh	USP7 inh
COc1cc(CCC(=O)N(C)C(c2ccccc2)c2ccccc2)cc(OC)c1OC	–	–	–
COc1cccc(CN2CCC3(CC2)OC(C(=O)Nc2ccccc2)Cn2ccnc23)c1 (configuration not stated)	–	–	–
COc1cc(-c2ccccc2)c(O)c(O)c1-c1ccccc1	36.4	91.2	61.2
Oc1cc(OCCN2CCOCC2)ccc1-c1[nH]ncc1-c1ccc(Br)cc1	–	–	–
O=C(Nc1ccccc1)C1Cn2ccnc2C2(CCN(C(=O)Nc3ccc(F)cc3)CC2)O1 (configuration not stated)	–	–	–
CCOc1ccc(CN2C[C@@H](c3ccccc3)[C@H](c3ccn[nH]3)C2)cc1OC	–	–	–
Cn1c(-c2nnc(SCC(=O)NCCc3ccccc3)o2)cc2ccccc21	–	–	–
O=c1cc(CNc2ccc(Br)cc2)nc2nc(-c3ccccc3)[nH]n12	–	36.0	–
CCn1cc2c(n1)c(=O)n(Cc1ccccc1)c(=O)n2CC(=O)Nc1ccc(C)cc1C	–	–	30.1
CC1=C(O)C(=O)C(C2=C(O)C(=O)C(C)=C(O)C2=O)=C(O)C1=O	–	–	–
Cc1cccnc1Nc1cccc(C2CCCN2)n1 (configuration not stated)	–	–	–
O=C1c2c(O)ccc(O)c2C2(Oc3cccc4cccc(c34)O2)C2OC12 (configuration not stated)	44.9	68.4	–
O=C(CCCCn1c(=O)[nH]c2ccccc2c1=O)Nc1cccc(Cl)c1	–	–	30.4
O=C(c1cnco1)N1CCCCC1c1ncc(Cc2ccc(Cl)cc2)o1 (configuration not stated)	–	–	–
CC1CCN(C(=O)CCc2nnc3ccc(N4CCCCC4)nn23)CC1	–	–	–
O=C1NC2(CCN(Cc3cccc(F)c3)CC2)N=C1c1cccc(F)c1	–	–	–
CCc1nnc(-c2ccc3ccn(CC(=O)N4CCN(c5ccccn5)CC4)c3c2)o1	–	83.2	–
Cc1noc(-c2ccnc(-n3cnc(C(=O)NCC4CC4)c3)c2)n1	–	–	–
CCCCNC(=O)CSc1nnc(-c2cc3ccccc3n2C)o1	–	31.1	–
CC1c2[nH]c3ccccc3c2C[C@H]2C(=O)N(c3ccccc3C(=O)NCc3ccccc3)C(=O)N12 (some centres not stated)	–	–	–
O=C1COc2ccc(-c3cc4n(c3)CCc3cc5c(cc3-4)OCO5)cc2N1	–	–	–
CCOc1cccc(-c2noc(-c3nn(-c4cccc(C)c4)ccc3=O)n2)c1	–	–	–
CC(C)n1c(=O)[nH]c2c(C(=O)N3CCc4ccccc4C3)snc2c1=O	–	–	–
CC(C)(NC(=O)C1CCCCC1)c1nc2c(c(C(N)=O)n1)OCCO2	–	–	81.0
O=C([C@@H]1C[C@@H]2CCN(c3ccncn3)C[C@H]2O1)N1CCCC1	–	–	–
SMILES	UCHL1 block	OTUD3 inh	USP7 inh
Cn1nccc1C(=O)N1CCCCC1c1ncc(Cc2ccc(Cl)cc2)o1 (configuration not stated)	–	35.2	–
c1ccc(-n2nnc(-c3noc(-c4ccccn4)n3)c2-c2ccncc2)cc1	–	–	–
CCc1nnc(-c2cc(S(=O)(=O)NC3CCCCCC3)c[nH]2)o1	–	–	–
CN=C(N)NCCC/C=C/CCCC(C)CC(C)C1OC(=O)/C=C/C(C)C(O)CC(O)C(C)C(O)CCC(C)C(O)CC2(O)OC(CC(OC(=O)CC(=O)O)CC(O)CC(O)C(C)C(O)/C=C/C1C)CC(O)C2O (configuration not stated)	–	–	–
COc1ccc(-n2c(SCC(=O)Nc3cc(Cl)ccc3C(=O)O)nc3ccccc3c2=O)cc1Cl	–	–	34.9
O=C(CN1CCCCCC1)Nc1cc([N+](=O)[O-])ccc1Cl	–	–	–
COc1ccc(S(=O)(=O)c2cnc3ccc(Cl)cc3c2NCc2ccccc2)cc1	–	–	–
COc1c(O)cc(CC(=O)O)c(C(C)=O)c1O	50.0	78.0	–
CC(C)CC[C@H]1O[C@@H](CC(=O)O)Cc2cc3c(c(O)c21)C(=O)c1sc(=O)n(C)c1C3=O	–	69.7	–
CC1(C)Cc2nc(-c3ccccc3)nc(SCC(=O)Nc3ccccc3)c2CO1	–	–	–
Cc1cc(C)c(NC(=O)Cn2c(=O)n(Cc3ccccc3)c(=O)c3nn(C)cc32)c(C)c1	–	43.8	–
COc1ccc(CN2CCC3(CC2)CN(C(C)=O)Cc2ccccc2O3)cc1	–	–	–
CC(C)OC(=O)c1cc2c(ccn2-c2ccc(F)cc2)n1CC(=O)NC1CCCCC1	–	46.7	–
Cc1ccc(S(=O)(=O)NCc2ccc(C(=O)NCCc3ccc(S(N)(=O)=O)cc3)cc2)cc1	–	76.8	–
COc1ccccc1-c1nc(-c2cn(-c3ccc(C)cc3)nn2)no1	–	–	–
COc1cc(C(=O)OCc2csc(-c3ccccc3)n2)ccc1OCC(=O)Nc1ccc(F)cc1	–	36.0	–
Cc1noc(-c2nn(C)c3c2CN(C(=O)COc2ccc(Cl)cc2)CC3)n1	–	–	–
O=C(c1cnco1)N1CCCCC1c1ncc(Cc2cccc(Cl)c2)o1 (configuration not stated)	–	–	–
CCn1c(=O)c2nscc2n(CC(=O)Nc2ccc(C)cc2Cl)c1=O	–	–	–
COc1cccc(NC(=O)CCc2nnc3n(CCCOC(C)C)c(=O)c4ccccc4n23)c1	–	36.6	·
Cc1cc2c(cc1CCc1cc3c(cc1C)OCO3)OCO2	–	–	–
Cc1ccc(C(=O)Nc2c(C(=O)N3CCN(c4ccccc4)CC3)[nH]c3ccccc23)cc1	–	45.6	–
O=C(NC1CCCCCC1)c1cn(-c2ccc(S(=O)(=O)N3CCCC3)cn2)cn1	–	–	–
CC1(C)c2ccc3c(c2C(=O)C2OC21)C(O)OC3=O (configuration not stated)	–	–	–
CC(C)OCCCn1c(=O)c2ccccc2n2c(CCC(=O)NCc3ccccn3)nnc12	–	–	–
SMILES	UCHL1 block	OTUD3 inh	USP7 inh
CS(=O)(=O)c1ccc(-c2nnc(NC(=O)c3ccco3)o2)cc1	–	–	–
Cc1nnc(-c2ccc3ccn(CC(=O)N4CCN(c5ccccn5)CC4)c3c2)o1	–	–	–
O=C(CN1CCCCC1)Nc1nnc(-c2ccc([N+](=O)[O-])cc2)s1	–	40.1	–
CCOC(=O)Cn1c(-c2ccc(Cl)cc2)ccc(C#N)c1=O	–	–	–
O=C(Nc1ccc(F)cc1)Nc1ccccc1OCc1cc(=O)n2ccccc2n1	–	32.5	–
Cc1ccccc1N(C)C(=O)Cc1noc2ccccc12	–	–	–
CCNC(=O)N1CCN(c2ncccc2-c2nnc(C3CC3)o2)CC1	–	–	–
CCOc1cccc(-c2noc(-c3nn(-c4ccccc4)ccc3=O)n2)c1	–	40.2	–
COc1ccc(NC(=O)c2oc(=O)c3ccccc3c2-c2ccccc2)cc1Cl	–	–	–
O=C(c1ccc2n[nH]nc2c1)N1CCCC(c2cnccn2)C1 (configuration not stated)	–	–	–
O=C1c2c(O)cccc2C2(Oc3cccc4cccc(c34)O2)C2OC12 (configuration not stated)	–	46.9	–
CO[C@H]1CC[C@H](O)c2c1oc1c3c4c(c(O)c1c2=O)-c1c(cc2c(Cl)c(C)n(N)c(=O)c2c1O)C[C@@H]4OCO3	–	43.5	–
Cc1cc(C(=O)Nc2ccc3nc(N4CCN(c5ncccn5)CC4)cc(C)c3c2)ccc1[N+](=O)[O-]	–	–	–
